The values below come from PubChem BioAssay (Tox21).

Records with an inconclusive call do not appear. A call without a number means that no potency is given here. A number with no mark means an inactive call. The source made the active and inactive calls. Calls come from the whole dose curve.

Chain of D(2) dopamine receptor (Homo sapiens) (P14416 whole entry, looked up): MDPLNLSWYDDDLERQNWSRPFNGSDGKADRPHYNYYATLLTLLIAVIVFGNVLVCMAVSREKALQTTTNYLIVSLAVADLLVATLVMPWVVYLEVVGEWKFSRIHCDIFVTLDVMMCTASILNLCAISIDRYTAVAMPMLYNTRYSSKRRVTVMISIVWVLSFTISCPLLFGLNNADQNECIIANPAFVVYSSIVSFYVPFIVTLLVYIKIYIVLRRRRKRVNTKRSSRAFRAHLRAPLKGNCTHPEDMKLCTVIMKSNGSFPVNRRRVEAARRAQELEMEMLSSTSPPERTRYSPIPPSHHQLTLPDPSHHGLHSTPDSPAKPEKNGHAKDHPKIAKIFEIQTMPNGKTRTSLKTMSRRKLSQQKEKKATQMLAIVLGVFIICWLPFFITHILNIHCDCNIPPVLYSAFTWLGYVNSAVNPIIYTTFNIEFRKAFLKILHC

The target in this assay is D(2) dopamine receptor (Homo sapiens) (UniProt P14416). Nature of the assay: Dopamine D2 receptor (DRD2) small molecule agonists, cell-based qHTS assay (AID 1963594). Note: nearly all actives have a fitted effect of over 35% in size. The note with it: HEK293-DRD2 cAMP HTRF, agonist mode, 30 min; series mostly up to 92.4 µM. The source says:
National Center for Advancing Translational Sciences [NCATS]
Division of Preclinical Innovation [DPI]
U.S. Environmental Protection Agency [EPA]
National Institutes of Environmental Health Sciences [NIEHS]
National Toxicology Program [NTP]
U.S. Food and Drug Administration [FDA]
DRD2 is the D2 subtype of the dopamine receptor, which is coupled to Gi subtype of G protein-coupled receptor. This G protein-coupled receptor inhibits adenylyl cyclase activity. The DRD2-HEK293 cell line stably expressing D2 dopamine receptor can be used for screening agonists and antagonists of interactions between D2 and its ligands. The Hek293-DRD2 cAMP assay is based on HTRF technology. It measures changes of cAMP accumulation in response to Gi coupled GPCR activation or inhibition.
Tox21 Assay Protocol Summary:
DRD2-Hek293 cells were dispensed at 600 cells/3uL/well in 1536-well white plates using a Multidrop Dispenser. After the assay plates were incubated at a 37 C/5% CO2 incubator for 24 h, 1 uL of Ro20-1724 at final concentration of 0.1 mM was transferred to the assay plate by a Flying Reagent Dispenser. Following Ro20-1724 addition, 23 nL of compound dissolved in DMSO, positive controls or DMSO only was added to the assay plates via Wako pintool station. The assay plates were incubated at room temperature for 10 min. Next, 1 uL of NKH477 at 200nM was added into the plates. After the assay plates were incubated at room temperature for an additional 30 min, 2.5 ul/well of cAMP-d2 and 2.5 ul/well of anti-cAMP-cryptate were added respectively into the assay plates using a Flying Reagent Dispenser. The plates were incubated at room temperature for 1 h. The fluorescence intensity in the plates was measured at 340 nm excitation and 665 & 620 nm emission by an Envision plate reader.
As for `O=C(Cl)c1c(Cl)cccc1Cl`, the Potency entry was “inactive”.

With `CN1[C@@H]2CC[C@@H]1CC(OC(=O)C(CO)c1ccccc1)C2` (stereo not given in full), the Potency entry is “inactive”. `CCOC(=O)c1ccc(N(C)C)cc1`: the Potency result was “inactive”.

In the case of `Clc1cc(Cl)c2c(c1)N=C1CCCCCN1C2`, the Potency entry is “inactive”. On to `Clc1sc(Cl)c(Cl)c1Cl`, for which the Potency entry is “inactive”.

Take `O=C(Cl)c1cc(C(=O)Cl)cc(C(=O)Cl)c1`: the Potency result is “inactive”. In the case of `CCCCOC(=O)CCC(C)=O`, the Potency entry is “inactive”. Regarding `COC(=O)c1ccc(C(=O)OC)c(C(=O)OC)c1`, the Potency result is “inactive”. On to `CCCCCCCCCCCCN1CCCC1=O`, for which the Potency entry was “inactive”.

As for `C=C(C)C1CCC(C)(O)CC1` (stereo not given), the Potency result was “inactive”. For the molecule `CCCCN(CCC(=O)OCC)C(C)=O`, the Potency result was “inactive”. `Nc1ccn([C@@H]2O[C@H](CO)[C@@H](O)[C@@H]2O)c(=O)n1`: the Potency result is “inactive”. With `OCC1CC=CCC1` (stereo not given), the Potency entry was “inactive”. On the same count and under the same terms, for `CC(CCO)CCCC(C)(C)O` (stereo not given) the value was “inactive”; for `COc1cc(Nc2c(C#N)cnc3cc(OCCCN4CCN(C)CC4)c(OC)cc23)c(Cl)cc1Cl`, “inactive”; for `CC(C)COCC(CN(Cc1ccccc1)c1ccccc1)N1CCCC1` (stereo not given), “inactive”. The same measure, in the same setting: for `CC1(C)C(=O)N(Br)C(=O)N1Br` the value was “inactive”; for `COc1cc(C(=O)OCCCN2CCCN(CCCOC(=O)c3cc(OC)c(OC)c(OC)c3)CC2)cc(OC)c1OC`, “inactive”; for `Cc1ccc([N+](=O)[O-])cc1Cl`, “inactive”.

For the molecule `COC(C)CCO` (stereo not given), the Potency entry was “inactive”. Consider `C=Cc1ccc(O)c(OC)c1`, for which the Potency entry is “inactive”. Consider `c1ccc2sc(SN(C3CCCCC3)C3CCCCC3)nc2c1`, for which the Potency entry is “inactive”.

`CC(C)C(O)(c1ccc(OC(F)(F)F)cc1)c1cncnc1` (stereo not given): the Potency entry is “inactive”. Turning to `CC(C)NCC(O)COc1cccc2[nH]ccc12` (stereo not given), the Potency result was “inactive”.

As to `CCCCC(CC)C(=O)OCCOCCOCCOCCOC(=O)C(CC)CCCC` (stereo not given), the Potency entry was “inactive”.

Turning to `CCCCCCCCCCCCCCCCCBr`, the activation is -0.0433% [at 19 µM]. As for `CCc1ncc(C)[nH]1`, the Potency entry is “inactive”. With `CC1CCCCN1CCCOC(=O)c1ccc(OC2CCCCC2)cc1` (stereo not given), the Potency entry is “inactive”.

On to `C=C(C)C(=O)OCCOCCOCCOCCOC(=O)C(=C)C`, for which the Potency result is “inactive”. Consider `COC(=O)c1cc(Cl)cc(Cl)c1`, for which the Potency result was “inactive”.

With `Nc1cccnc1N`, the Potency entry is “inactive”. The same measure, in the same setting: for `O=C(NS(=O)(=O)/C=C/c1cccs1)c1ccc(F)cc1Br` the value was “inactive”.

In the case of `COC=O`, the activation was -14.1% [at 8.39 µM]. For `Cc1oc(-c2ccccc2)nc1CCOc1cccc2c1ccn2CCC(=O)O`, the Potency entry is “inactive”. On the same count and under the same terms, in the case of `COc1ccc(COC=O)cc1` it was “inactive”; in that of `CCOc1ccc(NC(N)=O)cc1`, “inactive”.

Consider `CCCCCCCCCCCCCCCCC(C(=O)O)C(O)(CC(=O)O)C(=O)O` (stereo not given), for which the Potency entry is “inactive”.

On to `CCCCCCCCCCCCCCCCN(C)C`, for which the activation is -3.52% [at 8.39 µM].

Consider `OCCN1CCN(CCCN2c3ccccc3Sc3ccc(C(F)(F)F)cc32)CC1`, for which the Potency entry is “inactive”. For the molecule `CNS(=O)(=O)c1cc(C(=O)N2CCC(CCN3C4CCC3CC(n3c(C)nc5ccccc53)C4)(c3cccc(F)c3)CC2)c(Cl)cc1F` (stereo not given), the Potency entry is “inactive”.
